This is an account of results in PubChem BioAssay (NCI).

Some test systems named below: DU-145 prostate; K-562 leukemia; MALME-3M melanoma; MDA-MB-231 breast; RXF 393 renal; SF-268 CNS; SF-295 CNS; SF-539 CNS; UACC-257 melanoma; M14 melanoma; HCT-15 colon; HT29 colon; SNB-75 CNS; SNB-19 CNS; U251 CNS; PC-3 prostate; SK-MEL-5 melanoma; UACC-62 melanoma; LOX IMVI melanoma; SK-MEL-28 melanoma.
Experiment in all cases: NCI-60 one-dose screen, 48 h (100 = growth as untreated, 0 = no growth, -100 = all killed)
Details in all cases: 10 µM unless noted

SMILES strings stand for the structures. The panel holds about 83,000 compounds, 20% with a hit somewhere; the sample as a whole holds those more often.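 Single-concentration screen, 48 h exposure, 96-well plates. Endpoint: percent growth. Below 10 = active.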 A number with no mark means an inactive call. Calls of active or inactive are those of the source.

For `Nc1nc(N)c(N=Nc2ccccc2)c(-c2ccccc2)n1`, the growth in the assay with DU-145 prostate was 76.8%; with K-562 leukemia it was 77.1%; with MALME-3M melanoma, 77.4%; with MDA-MB-231 breast, 49.9%; in the assay on RXF 393 renal, 24.9%; in the assay with SF-268 CNS it was 58%. The growth is 54.2% with SF-295 CNS; 47.4% in the assay on SF-539 CNS; 90.8% in the assay with UACC-257 melanoma; 84.5% with M14 melanoma; 58.6% with HCT-15 colon; 51.1% in the assay with HT29 colon. In addition, the growth in the assay with SNB-75 CNS is -0.588% (active); in the assay with SNB-19 CNS, 69.5%; with U251 CNS it was 72.4%; in the assay with PC-3 prostate, 35.8%; in the assay on SK-MEL-5 melanoma, 46.9%; in the assay on UACC-62 melanoma it was 41.4%. The growth in the assay on LOX IMVI melanoma was 42.6%; in the assay on SK-MEL-28 melanoma it was 76.2%.

For the molecule `COc1ccc(/C=C/C(c2cc(OC)c(OC)c(OC)c2)n2ccnc2)cc1O` (stereo not given), the growth in the assay with DU-145 prostate was 37.8%; in the assay on K-562 leukemia it was 13.6%; with MALME-3M melanoma, 57.7%; in the assay with MDA-MB-231 breast it was 53%; with RXF 393 renal, 33.1%; with SF-268 CNS it was 56.1%. The growth with SF-295 CNS is 16.6%; in the assay on SF-539 CNS it was 23.1%; in the assay on UACC-257 melanoma, 34.2%; in the assay on M14 melanoma, 18.6%; in the assay with HCT-15 colon, 24.9%; in the assay on HT29 colon, 71%. Moreover, the growth in the assay on SNB-75 CNS is 20%; in the assay with SNB-19 CNS, 47.3%; in the assay with U251 CNS, 27.1%; in the assay on PC-3 prostate, 25.3%; with SK-MEL-5 melanoma, 17%; in the assay on UACC-62 melanoma, 36.4%. The growth is 46.1% in the assay with LOX IMVI melanoma and 58.9% in the assay on SK-MEL-28 melanoma.

As for `O=C1c2cccc3cccc(c23)C(=O)N1C/C=C/c1ccc2c3c(cccc13)C(=O)N(CCO)C2=O`, the growth with DU-145 prostate is 70.4%; with K-562 leukemia it was 79.9%; in the assay with MALME-3M melanoma, 75.5%; with MDA-MB-231 breast, 62.1%; in the assay on RXF 393 renal, 27.9%; with SF-268 CNS it was 87.7%. Besides, the growth in the assay with SF-295 CNS is 76.5%; in the assay with SF-539 CNS, 72.7%; with UACC-257 melanoma, 79.8%; with M14 melanoma it was 87.8%; with HCT-15 colon, 75.3%; in the assay on HT29 colon, 87%. Further, the growth with SNB-75 CNS is 58.6%; with SNB-19 CNS, 88%; in the assay with U251 CNS it was 71.1%; in the assay with PC-3 prostate, 51.2%; in the assay with SK-MEL-5 melanoma, 89.9%; in the assay on UACC-62 melanoma, 91.4%. The values for the growth in the assay with LOX IMVI melanoma and with SK-MEL-28 melanoma were 87.3% and 84.9%, respectively.

Turning to `NC(=O)c1cnc(Nc2cccc(N)c2)nc1NCCCNC(=O)C1CCC1`, the growth in the assay on DU-145 prostate is 75.9%; with K-562 leukemia, 52%; in the assay with MALME-3M melanoma, 80.3%; with MDA-MB-231 breast, 50.1%; in the assay on RXF 393 renal, 21.4%; with SF-268 CNS, 76.2%. The growth in the assay on SF-295 CNS is 69.3%; in the assay with SF-539 CNS, 5.4% (active); with UACC-257 melanoma it was 107%; in the assay with M14 melanoma, 55.4%; in the assay with HCT-15 colon, 101%; in the assay on HT29 colon, 92.9%. The growth in the assay with SNB-75 CNS was 53.8%; in the assay with SNB-19 CNS, 82.8%; in the assay with U251 CNS, 64.8%; with PC-3 prostate, 72.4%; with SK-MEL-5 melanoma, 84.6%; in the assay with UACC-62 melanoma it was 70%. Also, the growth in the assay on LOX IMVI melanoma was 68.7%; in the assay with SK-MEL-28 melanoma, 92%.

On to `O=C1/C(=C/c2ccc(F)cc2)CN(C(=O)C(Cl)Cl)C/C1=C\c1ccc(F)cc1`, for which the growth in the assay on DU-145 prostate was -96.5% (active); with K-562 leukemia, -6.01% (active); with MALME-3M melanoma, -34.9% (active); in the assay on MDA-MB-231 breast it was -39.8% (active); with RXF 393 renal it was -91.8% (active); in the assay with SF-268 CNS it was -30.9% (active). The growth was -75.9% (active) with SF-295 CNS; -97% (active) in the assay with SF-539 CNS; -43.3% (active) with UACC-257 melanoma; -68.5% (active) in the assay on M14 melanoma; -57.9% (active) in the assay with HCT-15 colon; -24.7% (active) with HT29 colon. Besides, the growth in the assay on SNB-75 CNS was -61.2% (active); with SNB-19 CNS, -87% (active); in the assay on U251 CNS it was -95.5% (active); with PC-3 prostate, -74.3% (active); in the assay on SK-MEL-5 melanoma it was -64.9% (active); with UACC-62 melanoma, -61.1% (active). Further, the growth with LOX IMVI melanoma is -90.2% (active); in the assay on SK-MEL-28 melanoma, -72.1% (active).

For the molecule `COc1ccc(-c2n[nH]c(=O)c3nc(NC(=S)Nc4ccc(Oc5ccccc5)cc4)sc23)cc1`, the growth with DU-145 prostate is 102%; with K-562 leukemia it was 89.3%; with MALME-3M melanoma it was 110%; in the assay with MDA-MB-231 breast, 84%; in the assay with RXF 393 renal, 104%; with SF-268 CNS, 102%. Moreover, the growth is 102% in the assay on SF-295 CNS; 105% in the assay on SF-539 CNS; 79.7% in the assay with UACC-257 melanoma; 88.9% in the assay on M14 melanoma; 103% in the assay with HCT-15 colon; 87.6% in the assay with HT29 colon. The growth in the assay with SNB-75 CNS is 80.8%; with SNB-19 CNS, 101%; in the assay on U251 CNS it was 83.3%; in the assay with PC-3 prostate it was 83.8%; in the assay with SK-MEL-5 melanoma it was 99.9%; in the assay with UACC-62 melanoma, 95.2%. Further, the growth with LOX IMVI melanoma and in the assay with SK-MEL-28 melanoma was 104% in each case.

`S=C(c1ccc2c(c1)OCO2)N1CCN(c2cccc(Cl)c2)CC1`: the growth was -0.195% (active) with DU-145 prostate; 29% in the assay with K-562 leukemia; 40.7% in the assay with MALME-3M melanoma; 36.2% in the assay with MDA-MB-231 breast; 42.1% in the assay with RXF 393 renal; 41% in the assay with SF-268 CNS. Further, the growth in the assay on SF-295 CNS is 9.3% (active); in the assay with SF-539 CNS, -4.83% (active); with UACC-257 melanoma, 54%; in the assay with M14 melanoma it was 13.5%; in the assay on HCT-15 colon it was 24.1%; in the assay with HT29 colon, 4.72% (active). Moreover, the growth was 12.5% in the assay on SNB-75 CNS; 40.4% with SNB-19 CNS; 28.5% in the assay with U251 CNS; 15.9% with PC-3 prostate; -10.8% (active) in the assay on SK-MEL-5 melanoma; 25.4% in the assay with UACC-62 melanoma. For the same molecule, the growth with LOX IMVI melanoma was 45.4%; with SK-MEL-28 melanoma, 53.5%.

For `COc1ccc(/C=C/C(=O)c2cc3c(N)c(C(=O)Nc4cccc(Cl)c4C)sc3nc2C)cc1`, the growth in the assay on DU-145 prostate was 7.29% (active); with K-562 leukemia, 13%; in the assay on MALME-3M melanoma, 45.8%; in the assay on MDA-MB-231 breast, -12.3% (active); with RXF 393 renal it was -17.3% (active); with SF-268 CNS it was 11.7%. The growth with SF-295 CNS was 13.1%; with SF-539 CNS, -40.6% (active); with UACC-257 melanoma it was 63%; with M14 melanoma, -6.38% (active); in the assay on HCT-15 colon it was 5.62% (active); with HT29 colon, -2.08% (active). For the same molecule, the growth in the assay on SNB-75 CNS was 21.3%; with SNB-19 CNS it was 5.32% (active); in the assay with U251 CNS, -20% (active); with PC-3 prostate it was 22.7%; in the assay on SK-MEL-5 melanoma it was -28.9% (active); in the assay with UACC-62 melanoma it was 26.9%. Besides, the growth in the assay with LOX IMVI melanoma is -44.6% (active); with SK-MEL-28 melanoma, 43.7%.
